“And” between values parts separate entries of the source, which are not always exact repeats. Identical values can stand only once. The whole screen tested about 5,500 compounds, of which about 2,000 (36%) were called active. Roughly 18% stayed inconclusive and do not appear here. Rule as the data show it: active = normalized growth mostly below about 0.91 (no sharp cut-off); inconclusive = no clear call, values can overlap the other calls; inactive = mostly above about 0.92. This is one part of the list.
Test: chemical genetic growth profiling, strain panel (AID 1159580);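 also: tested at 20 µM; growth read once vehicle control cultures reached saturation at 30 °C; 1 = growth at the plate median or of vehicle wells; lower values mean less growth of the strain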
Settings: S. cerevisiae deletion strains, growth OD

Measured: normalized growth

O[N+]1=CC=CCC1=S.On1ccccc1=S.[Zn]
active: locus YAL013W, strain DEP1, stronger effect = lower value 0.0588 | locus YAL021C, strain ccr4, stronger effect = lower value 0.0689 | locus YAL026C, strain drs2, stronger effect = lower value 0.0618 | locus YAL030W, strain snc1, stronger effect = lower value 0.0584 | locus YBL061C, strain skt5, stronger effect = lower value 0.0681 | locus YBR009C, strain hhf1, stronger effect = lower value 0.0728 | locus YBR021W, strain FUR4, stronger effect = lower value 0.0965 | locus YBR023C, strain chs3, stronger effect = lower value 0.0675 | locus YBR171W, strain sec66, stronger effect = lower value 0.0802 | locus YBR229C, strain ROT2, stronger effect = lower value 0.052 | locus YBR231C, strain swc5, stronger effect = lower value 0.0683 | locus YBR279W, strain paf1, stronger effect = lower value 0.0672 | locus YCL011C, strain gbp2, stronger effect = lower value 0.0581 | locus YCL016C, strain dcc1, stronger effect = lower value 0.0685 | locus YCL029C, strain bik1, stronger effect = lower value 0.0621 | locus YCL061C, strain MRC1, stronger effect = lower value 0.0686 | locus YCL069W, strain vba3, stronger effect = lower value 0.0611 | locus YCR088W, strain abp1, stronger effect = lower value 0.0601 | locus YDL005C, strain med2, stronger effect = lower value 0.081 | locus YDL035C, strain GPR1, stronger effect = lower value 0.0513 | locus YDL040C, strain nat1, stronger effect = lower value 0.061 | locus YDL074C, strain BRE1, stronger effect = lower value 0.0852 | locus YDL101C, strain DUN1, stronger effect = lower value 0.0624 | locus YDL185W, strain tfp1, stronger effect = lower value 0.0604 | locus YDL192W, strain arf1, stronger effect = lower value 0.0611 | locus YDR001C, strain nth1, stronger effect = lower value 0.0598 | locus YDR069C, strain doa4, stronger effect = lower value 0.0662 | locus YDR101C, strain arx1, stronger effect = lower value 0.0573 | locus YDR137W, strain rgp1, stronger effect = lower value 0.0942 | locus YDR150W, strain NUM1, stronger effect = lower value 0.0564 | locus YDR159W, strain sac3, stronger effect = lower value 0.104 | locus YDR162C, strain NBP2, stronger effect = lower value 0.0519 | locus YDR195W, strain ref2 0.122 | locus YDR297W, strain sur2, stronger effect = lower value 0.0587 | locus YDR318W, strain mcm21, stronger effect = lower value 0.0644 | locus YDR334W, strain swr1, stronger effect = lower value 0.0636 | locus YDR335W, strain msn5, stronger effect = lower value 0.0604 | locus YDR388W, stronger effect = lower value 0.0563 | locus YDR392W, strain spt3, stronger effect = lower value 0.102 | locus YDR502C, strain sam2, stronger effect = lower value 0.0617 | locus YEL003W, strain gim4, stronger effect = lower value 0.0591 | locus YEL037C, strain rad23, stronger effect = lower value 0.0593 | locus YEL061C, strain CIN8 (second series), stronger effect = lower value 0.0642 | locus YEL061C, strain CIN8, stronger effect = lower value 0.0538 | locus YER015W, strain faa2, stronger effect = lower value 0.0649 | locus YER016W, strain bim1, stronger effect = lower value 0.0653 | locus YER110C, stronger effect = lower value 0.0752 | locus YER111C, strain swi4, stronger effect = lower value 0.0747 | locus YER155C, strain BEM2 (second series), stronger effect = lower value 0.0952 | locus YER155C, strain BEM2, stronger effect = lower value 0.0682 | locus YER167W, strain BCK2, stronger effect = lower value 0.0543 | locus YFR010W, strain ubp6, stronger effect = lower value 0.0685 | locus YGL078C, strain dbp3, stronger effect = lower value 0.0615 | locus YGL086W, strain mad1, stronger effect = lower value 0.0569 | locus YGL167C, strain pmr1, stronger effect = lower value 0.0764 | locus YGL173C, strain kem1, stronger effect = lower value 0.0718 | locus YGL227W, strain vid30, stronger effect = lower value 0.0622 | locus YGL240W, strain doc1, stronger effect = lower value 0.0817 | locus YGL248W, strain PDE1, stronger effect = lower value 0.0522 | locus YGL253W, strain hxk2, stronger effect = lower value 0.0558 | locus YGR078C, strain PAC10, stronger effect = lower value 0.0545 | locus YGR135W, strain pre9, stronger effect = lower value 0.0622 | locus YGR252W, strain gcn5, stronger effect = lower value 0.164 | locus YHR013C, strain ard1, stronger effect = lower value 0.117 | locus YHR027C, strain rpn1, stronger effect = lower value 0.0678 | locus YHR030C, strain SLT2, stronger effect = lower value 0.0537 and 0.0956 | locus YHR079C, strain IRE1 (second series), stronger effect = lower value 0.0577 | locus YHR079C, strain IRE1, stronger effect = lower value 0.111 | locus YHR094C, strain hxt1, stronger effect = lower value 0.0579 | locus YHR129C, strain ARP1, stronger effect = lower value 0.0604 | locus YHR142W, strain chs7, stronger effect = lower value 0.0777 | locus YHR200W, strain rpn10, stronger effect = lower value 0.0589 | locus YIL066C, strain RNR3, stronger effect = lower value 0.0511 | locus YIL073C, strain SPO22, stronger effect = lower value 0.113 | locus YIL125W, strain kgd1, stronger effect = lower value 0.0608 | locus YIR030C, strain dcg1, stronger effect = lower value 0.0598 | locus YJL092W, strain hpr5, stronger effect = lower value 0.0603 | locus YJL095W, strain BCK1 (second series), stronger effect = lower value 0.0629 | locus YJL095W, strain BCK1, stronger effect = lower value 0.0641 and 0.0953 | locus YJL115W, strain asf1, stronger effect = lower value 0.0768 | locus YJL129C, strain trk1, stronger effect = lower value 0.0933 | locus YJL134W, strain LCB3, stronger effect = lower value 0.0509 | locus YJL154C, strain vps35, stronger effect = lower value 0.064 | locus YJL164C, strain tpk1, stronger effect = lower value 0.0692 | locus YJL166W, strain qcr8, stronger effect = lower value 0.0996 | locus YJL168C, strain set2, stronger effect = lower value 0.0599 | locus YJL187C, strain SWE1 (second series), stronger effect = lower value 0.0508 | locus YJL187C, strain SWE1, stronger effect = lower value 0.0629

— PubChem BioAssay AID1159580 (chemical genetic matrix, 2015)
